# Screening results from PubChem.
# Shiga inhibitor: inhibitors of Shiga toxin in Vero cells; Vero cells, Shiga toxin protein synthesis inhibition reporter; inhibition, % at 38.7 µM; AID 2315; 9.2% of 290,000 active; in the data active = inhibition mostly above about 28%, no sharp cut-off; inactive = mostly below about 43%; also: 0% is about no effect
# CHX counter: counter-screen hit for Shiga toxin inhibitors, cycloheximide; cell reporter, cycloheximide protein synthesis inhibition counterscreen; max response, %; 12% of 300,000 active; AID 2314; in the data active = max response mostly above about 13%, no sharp cut-off; inactive = mostly below about 14%; also: read at 38.3 µM for the half of the compounds with a filed dose; 0% is about no effect
# SARS PLP yeast: blocks SARS-CoV papain-like protease in a yeast assay; S. cerevisiae expressing SARS-CoV PLpro, growth rescue; Potency, µM (doses to about 32.9 µM), inactives show at the top dose activity, positive = growth rescue, usual class: activators; 0.19% of 330,000 active; AID 485353; also: potency is read from the fitted curve at half-maximal effect; 0% is about no effect; nearly all actives have a fitted effect of over 55% in size
# NS1 function inh: inhibitors of influenza NS1 protein function | Potency, µM (titrated, usually from 46.1 µM), without a hit: at the top dose activity, positive = more growth | 0.4% of 270,000 active | AID 2326; also: potency is read from the fitted curve at half-maximal effect; actives are rising curves; nearly all actives have a fitted effect of over 50% in size
#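 S. cerevisiae expressing influenza A NS1, grown in glucose, washed, then diluted 1:100 into pH 6.0 -URA galactose medium with 23 nl compound. Growth recovery read as OD600; NS1-free strain serves as control.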
# Pf growth 48h: inhibits P. falciparum growth in the first generation, 48 h | Potency, µM (doses to about 28.7 µM), for the others: at the highest dose activity change, negative = inhibition, actives largely listed as inhibitors | 5.9% of 310,000 active | AID 504832 | P. falciparum luciferase growth in erythrocytes, 48 h; active = well fitted inhibition curve with a large enough effect; inconclusive = small, poorly fitted or top-dose-only effect, or another doubt; inactive = no such curve, though single readings can be large or run the other way; also: potency is read from the fitted curve at half-maximal effect; % is scaled to controls: 0 for no effect and ±100 for the full control effect
#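 Firefly luciferase activity from engineered P. falciparum reports growth; inhibitors lower the luminescent signal. Cultures contained 2% hematocrit erythrocytes at 0.1% final parasitemia.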
# Pf growth 96h: inhibits malaria parasite growth, 96 h. Potency, µM (doses to about 28.7 µM), without a hit: at the highest dose activity change, negative = inhibition, usual class: inhibitors. 6.9% of 320,000 active. P. falciparum luciferase reporter growth, 96 h; active = well fitted inhibition curve with a large enough effect; inconclusive = small, poorly fitted or top-dose-only effect, or another doubt; inactive = no such curve, though single readings can be large or run the other way; also: potency is read from the fitted curve at half-maximal effect; % is scaled to controls: 0 for no effect and ±100 for the full control effect
#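 Parasite growth measured via integrated firefly luciferase reporter in P. falciparum. Infected erythrocytes at 2% hematocrit, 0.05% parasitemia final were treated 96 hours at 37 C under 5% CO2, and luminescence was read.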
# An asterisk follows results filed as active; ? = inconclusive; / = no result shown; ! = not confirmed by another sample; [ ] = dose if it differs, or a comment. Shown are actives, neighbours in structure and some others; about 21% of the full set was active somewhere. Unless noted, calls follow the shape of the full dose curve.
SMILES,Shiga inhibitor,CHX counter,SARS PLP yeast,NS1 function inh,Pf growth 48h,Pf growth 96h
CCOc1ccc(NC(=O)c2ccccc2SC)cc1,59*,50*,-3%,-1%,123%,55%
CC(NC(=O)c1cc(-c2cccnc2)nc2ccc(Br)cc12)C1CCCO1 (centres undefined),12,-3,-1%,-10%,41%,?
O=C(Cc1ccccc1)Nc1sc2c(c1C(=O)Nc1ccc(Cl)cc1)CCCC2,38,31*!,/,/,/,/
Cc1ccc(NC(=O)C2=C(O)c3ccccc3N(C)S2(=O)=O)cc1,44,34*,-8%,-2%,-10%,1%
O=C(/C=C/c1ccccc1)NC(N1CCOCC1)C(Cl)(Cl)Cl (centres undefined),42,30*,1%,-5%,53%,24%
COc1ccc(-n2nc(C(=O)NCC(=O)N3CCCCCC3)c3ccccc3c2=O)c(OC)c1,55,16*,-1%,0%,-10%,?
CCCN(Cc1nnc(-c2ccccc2Cl)o1)C(=O)c1oc2ccccc2c1C,/,/,/,/,9.3µM*,9.3µM*
Cc1nn(C(C)C(=O)N2CCOCC2)c(C)c1[N+](=O)[O-] (centres undefined),-9,-3,15%,5%,7%,?
O=C(COC(=O)c1cccnc1SCC(=O)NCc1ccccc1)NCc1ccccc1,4,11,-1%,4%,17%,/
O=C(CSc1nc2ccccc2o1)N1c2ccccc2Sc2ccccc21,-14,21,-5%,-1%,?,53%
O=S(=O)(Nc1ccc(N2CCCCC2)cc1)c1cccs1,60*,41*,-1%,-4%,22%,/
COc1ccc(C2C(C(C)=O)=C(O)C(=O)N2c2ccc(C)cc2)cc1 (centres undefined),5,3,1%,11%,10%[0.00184 µM],-1%
CC(C)CNC(=O)c1cccc(NC(=O)CCc2ccccc2)c1,-7,6,-1%,5%,1%,-9%
O=C(NCc1ccco1)c1cccc(Nc2nc3ccc(Br)cc3[nH]2)c1,0,10,-3%,16%,12µM*,13µM*
CC(=O)Nc1nc(C)c(Oc2ccc(C)cc2)c(=O)[nH]1,-3,-1,1%,-2%,?,?
COc1ccc(-c2cc(C)no2)cc1S(=O)(=O)N1CCCN(Cc2ccccc2Cl)C1,-12,-5,6%,-14%,?,12µM*
O=C(NCc1ccncc1)c1ccc(S(=O)(=O)Nc2ccccc2)cc1,/,/,3%,/,-9%,-1%
CN(C)c1nc(Nc2ccc(F)cc2)nc(Oc2ccc(F)cc2)n1,23,-3,-2%,11%,0%,?
Cc1ccc(S(=O)(=O)/N=C2\C=C(Nc3ccc(O)cc3)C(=O)c3ccccc32)cc1,/,/,-1%,/,/,/
CCOC(=O)c1cnc(-n2nc(C)cc2C)nc1Nc1ccc(N(C)C)cc1,12,9,20%,-84%,5.2µM*,3.3µM*
CCN(CC)CCCNC(=S)Nc1ccc(Br)cc1,102*,44*,-3%,-5%,124%,?
COc1ccc(O)c(C(=O)/C=C/c2cc3ccccc3o2)c1,18,37,-2%,-24%,/,/
Cc1cc(C)n(-c2cc(C(C)(C)C)nc3c(-c4ccccc4)cnn23)n1,90*,54*,-1%,0%,94%,-23%
O=C(Nc1sc2c(c1C(=O)NCCCO)CCCC2)c1ccccc1,14,6,1%,-16%,?,?
C=CCOn1c(=O)c(-c2cc3ccccc3o2)[n+]([O-])c2ccccc21,120*,38*,-9%,-10%,?,?
SMILES,Shiga inhibitor,CHX counter,SARS PLP yeast,NS1 function inh,Pf growth 48h,Pf growth 96h
CN(C)/C=C1\N=C(c2cccnc2Oc2ccc(Cl)cc2)OC1=O,19,-2,-1%,-2%,23%,54%
COc1ccc(NC(=O)CCCc2ccccc2)c(OC)c1,/,19*,-1%,-22%,32%,1%
Cc1ccc(/C=N/Nc2ccc(F)cc2)s1,68*,23*,8%,-2%,?,?
CC(=O)Nc1ccc(Nc2nc3ccccc3n3cnnc23)cc1,-2,5,1%,2%,18%,-3%
COc1ccccc1N=Nc1ccc(N)c(C)c1,91,32*,-1%,-5%,96%,103%
CSc1nc(N)c2ncn([C@@H]3O[C@H](COP(=O)(O)OP(=O)(O)OP(=O)(O)O)[C@H](O)[C@H]3O)c2n1,/,/,/,-1%,/,/
Cc1noc(C)c1CN(C(=S)NC1CC2CCC1C2)c1ccccc1 (centres undefined),37,2,-11%,/,12µM*,-29%
Cc1ccc(C(=O)C(C)OC(=O)CN2C(=O)NC3(CCCC3)C2=O)cc1 (centres undefined),/,/,5%,/,36%,62%
OCC[C@H]1C[C@@H](O)[C@H](O)[C@@]2(Cc3ccccc3O2)O1,/,/,0%,/,27%,12%
CCOc1cc(/C=N/NC(=O)c2cccnc2)ccc1O,42,9,0%,11%,48%,117%
CCOC(=O)c1ccccc1NC(=O)COC(=O)CCC(=O)c1ccccc1,8,-2,-8%,-40%,-12%,0%
O=C(Nc1ccc(Br)cc1F)c1ccc2c(c1)N(Cc1ccccc1)C(=O)CS2=O (centres undefined),0,-3,?,-46%,?,?
Cc1cc(NC(=O)/C=C/c2cccc(F)c2)n(-c2nc3ccccc3[nH]2)n1,-3,12,19%,20%,-70%,0%
COc1ccc(/C=N/NC(=O)c2cc(C)n(-c3ccccc3)c2C)cc1OC,87*,25*,4%,/,29%,-20%
COc1cccc(C2=NOC(C(=O)N3CCOCC3)C2)c1 (centres undefined),141*,63*,0%,0%,159%,1.7µM*
O=C(NN(C(=O)C1CC1)c1nc2ccccc2s1)C1CC1,60*,46*,22%,?,27%,4.1µM*
COc1ccccc1NC(=O)c1csc2c1CCCC2,30,8,-9%,-52%,-1%,36%
Clc1cccc(Cl)c1COc1ccncc1,10,-2,?,-8%,15%,-1%
CCNS(=O)(=O)c1ccc(Br)c(C(=O)OC(C)C(=O)NCC2CCCCC2)c1 (centres undefined),/,/,-13%,/,19%,-15%
N#Cc1ccc(-c2csc(NC(=O)c3cc(-c4cccs4)nc4ccccc34)n2)cc1,-13,-1,-1%,-4%,?,?
COc1ccc(NC(=O)CCSc2nc(C)cs2)cc1,131*,32*,2%,7%,84%,-3%
Cc1cc(C)cc(-n2c(C)nc3cc(C(=O)O)ccc32)c1,7,-1,-2%,/,22%,?
O=C(Nc1ccc(OCC(F)(F)C(F)F)cc1)c1ccncc1,22,13,0%,/,15%,2%
